The list is not random: actives were taken first. Their share in the collection is about 19%.
HT1080-NT tox: kills 2HG-producing HT-1080-NT fibrosarcoma cells | HT-1080-NT fibrosarcoma viability, CellTiter-Glo ATP luminescence, 48 h | Potency, µM (series often up to 46.1 µM), actives largely listed as cytotoxic | 360,000 compounds, 1.6% hits;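 also: NT is the 2HG producing partner of a matched IDH1 knockdown line; nearly all actives have a fitted effect of over 55% in size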
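Read-out is CellTiter-Glo luminescence after 10 minutes at room temperature, following 48 hours' compound treatment of HT-1080-NT cells (750 cells/well, RPMI, 5% FBS, 37 degrees C).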
uPA generation: blocks generation of uPA at the cell surface. 330,000 compounds, 0.31% hits. cell surface uPA generation assay, qHTS. Potency, µM (series often up to 38.3 µM), most hits filed as inhibitors. AID 540303; active = well fitted inhibition curve with a large enough effect; inconclusive = small, poorly fitted or top-dose-only effect; inactive = no such curve, though single readings can be large or run the other way; tested in mouse RAW 264.7 cells; also: nearly all actives have a fitted effect of over 55% in size
HT1080 IDH1KD tx: kills HT-1080 cells with IDH1 knockdown; HT-1080 IDH1 knockdown viability, ATP luminescence, 48 h; Potency, µM (doses to about 46.1 µM), hits mostly cytotoxic; 360,000 compounds, 2% hits
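Luminescent ATP read-out (CellTiter-Glo, 10 min at room temperature) after 48 h compound exposure at 37 °C gave viability of IDH1-knockdown HT-1080 cells. Activity was normalised to DMSO and cell-free wells, then fitted as concentration-response curves.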
IL1B secr inh: inflammasome signaling inhibition, IL-1 beta readout; THP-1 LPS/ATP IL-1B secretion, AlphaLISA, 16 h; hits give low values; activity change, % at 57.5 µM; 360,000 compounds, 4.7% hits; AID 743279; in the data active = activity change below about -50%; inconclusive = mostly about -30% to -49%
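Secreted IL-1B measured by AlphaLISA bead assay after 16 h compound exposure of THP-1 cells; compounds (final up to 57.5 uM) added 1 h before LPS (250 ng/mL) and ATP (1.25 mM) stimulation; lower signal means less secretion.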
TDP1 cell CPT: DT40-hTDP1 cell growth loss with CPT. chicken DT40 Tdp1-/-;hTDP1 cells + 20 nM CPT, ATP luminescence, 48 h. Potency, µM (series often up to 46.2 µM), most hits filed as inhibitors. 420,000 compounds, 12% hits; also: nearly all actives have a fitted effect of over 55% in size
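Chicken DT40 Tdp1-/- cells stably complemented with human TDP1 were seeded at 400 cells/well in medium containing 20 nM camptothecin, exposed to pin-transferred compounds, and grown at 37 °C for at least 48 hr. Viability was read as ATP luminescence.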
TDP1 cell noCPT: qHTS for Inhibitors of human tyrosyl-DNA phosphodiesterase 1 (TDP1): qHTS in cells in absence of CPT. DT40 Tdp1-/- hTDP1 cells, no CPT, ATP luminescence, 48 h. Potency, µM (highest dose often 46.2 µM), most hits filed as inhibitors. 420,000 compounds, 15% hits; also: nearly all actives have a fitted effect of over 55% in size
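Stably hTDP1-transfected Tdp1-null chicken DT40 cells were treated with library compounds minus camptothecin and grown for at least 48 hr at 37 °C, after which cellular ATP was quantified by luminescence.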
A number is an active result; ! = not confirmed by another sample. Unless noted, calls follow the shape of the dose curve; as a rule, active = well fitted curve in the direction sought with a large enough effect; inconclusive = small, poorly fitted or top-dose-only effect, or another doubt; inactive = no such curve, though single readings can be large; an effect the other way counts as inactive or inconclusive.

Results for O=C(c1cc2nc(-c3ccccc3)cc(C(F)(F)F)n2n1)N1CCN2CCCC2C1 (stereo not drawn) ?
HT1080-NT tox: inconclusive; uPA generation: inactive; HT1080 IDH1KD tx: inactive; IL1B secr inh: inconclusive; TDP1 cell CPT: inactive; TDP1 cell noCPT: inconclusive

Results for CCCCNC(=S)Nc1ccc(Oc2ccccc2)cc1 ?
HT1080-NT tox: inactive; uPA generation: inactive; HT1080 IDH1KD tx: inactive; IL1B secr inh: inactive; TDP1 cell CPT: inconclusive; TDP1 cell noCPT: 21µM

What do the screens show for `N#Cc1c(N)n(CCNC(=O)c2ccc(Cl)cc2)c2nc3ccccc3nc12`?
HT1080-NT tox: inactive; uPA generation: inactive; HT1080 IDH1KD tx: inactive; IL1B secr inh: -58.0; TDP1 cell CPT: inactive; TDP1 cell noCPT: inconclusive

Results for COc1ccccc1CC1CC(=O)N(c2cccc(Cl)c2C)C1=O (stereo not drawn) ?
HT1080-NT tox: inactive; uPA generation: inactive; HT1080 IDH1KD tx: inactive; IL1B secr inh: inactive; TDP1 cell CPT: inactive; TDP1 cell noCPT: inactive

Results for CCOc1cc(/C=C2\SC(=N)N(c3nonc3N)C2=O)ccc1OCCN1CCOCC1 ?
HT1080-NT tox: inactive; uPA generation: inactive; HT1080 IDH1KD tx: inactive; IL1B secr inh: inactive; TDP1 cell CPT: 13µM; TDP1 cell noCPT: 20.6µM

Results for Cc1sc2nc(CSc3nnnn3-c3ccc(Cl)cc3)[nH]c(=O)c2c1C ?
HT1080-NT tox: inactive; uPA generation: inactive; HT1080 IDH1KD tx: inactive; IL1B secr inh: inactive; TDP1 cell CPT: inconclusive; TDP1 cell noCPT: 16.4µM

What do the screens show for `COc1ccccc1Nc1nc(N)nc(CN2CCN(c3ccccc3)CC2)n1`?
HT1080-NT tox: inactive; uPA generation: inactive; HT1080 IDH1KD tx: inactive; IL1B secr inh: inactive; TDP1 cell CPT: inactive; TDP1 cell noCPT: inactive

Results for O=C1OC(c2ccccc2)(c2ccc3cc(O)ccc3c2)c2ccccc21 (stereo not drawn) ?
HT1080-NT tox: 13µM; uPA generation: inactive; HT1080 IDH1KD tx: 26µM; IL1B secr inh: inconclusive; TDP1 cell CPT: 21µM; TDP1 cell noCPT: inconclusive

Results for COc1ccc(OC)c(CC(NC(C)=O)C(=O)NC2CCN(c3nc(OC)nc(OC)n3)CC2)c1 (stereo not drawn) ?
HT1080-NT tox: inactive; uPA generation: inactive; HT1080 IDH1KD tx: inactive; IL1B secr inh: inactive; TDP1 cell CPT: inactive; TDP1 cell noCPT: inactive

What do the screens show for `CCS(=O)(=O)N1CCc2cc(C(=O)NCCc3ccc(OC)c(OC)c3)ccc21`?
TDP1 cell CPT: inactive; TDP1 cell noCPT: inactive

What do the screens show for `COc1ccc(NC(=O)Cn2c(=O)cc(C)c3c(C)nn(C)c32)cc1`?
TDP1 cell CPT: inconclusive; TDP1 cell noCPT: 3.3µM

What do the screens show for `O=C1CCC(OCc2ccccc2)CCN1[C@H](CSc1ccccc1)Cc1ccccc1` (stereo partly drawn)?
HT1080-NT tox: inconclusive; HT1080 IDH1KD tx: inconclusive; IL1B secr inh: inactive; TDP1 cell CPT: inconclusive; TDP1 cell noCPT: 16µM

Results for CCN(CCS(=O)(=O)c1ccc(Cl)cc1)Cc1nc2ccccc2c(=O)[nH]1 ?
HT1080-NT tox: inactive; uPA generation: inactive; HT1080 IDH1KD tx: inactive; IL1B secr inh: inactive; TDP1 cell CPT: inactive; TDP1 cell noCPT: inactive

What do the screens show for `O=c1[nH]c2c(-c3nc(-c4ccc(Cl)cc4)cs3)c(O)cn2c2ccccc12`?
TDP1 cell CPT: 4µM; TDP1 cell noCPT: 2.8µM

How did CCOC(=O)c1c(SC)n(-c2ccccc2)c(=S)n(-c2ccccc2)c1=O do in these assays?
HT1080-NT tox: inactive; uPA generation: inactive; HT1080 IDH1KD tx: inactive; IL1B secr inh: inactive; TDP1 cell CPT: inactive; TDP1 cell noCPT: inactive

Results for Cc1ccc(NS(=O)(=O)c2ccc3c(c2)NC(=O)CO3)cc1Cl ?
HT1080-NT tox: inactive; uPA generation: inactive; HT1080 IDH1KD tx: inactive; IL1B secr inh: inactive; TDP1 cell CPT: 18µM; TDP1 cell noCPT: inconclusive

Results for COc1ccccc1NC(=O)C1CCCN(S(=O)(=O)c2ccccc2)C1 (stereo not drawn) ?
HT1080-NT tox: inactive; uPA generation: inactive; HT1080 IDH1KD tx: inactive; IL1B secr inh: inactive; TDP1 cell CPT: inconclusive; TDP1 cell noCPT: inconclusive

Results for CNC(=O)Cn1c(C)cc(=O)c2cccc(C)c21 ?
HT1080-NT tox: inactive; uPA generation: inactive; HT1080 IDH1KD tx: inactive; IL1B secr inh: inactive; TDP1 cell CPT: inactive; TDP1 cell noCPT: inactive

What do the screens show for `CCCS(=O)(=O)NC(=O)C1(C)CCN(C(=O)c2cccc(C(F)(F)F)c2)C1` (stereo not drawn)?
HT1080-NT tox: inactive; HT1080 IDH1KD tx: inactive; IL1B secr inh: inactive; TDP1 cell CPT: inconclusive; TDP1 cell noCPT: inactive

Results for COc1ccc(-c2noc(CN3CCN(c4ccccc4)CC3)n2)cc1 ?
HT1080-NT tox: inactive; uPA generation: inactive; HT1080 IDH1KD tx: inactive; IL1B secr inh: inactive; TDP1 cell CPT: inconclusive; TDP1 cell noCPT: inactive

How did COc1cc(/C=N/NC(=O)Nc2cccc3nsnc23)cc(OC)c1OC do in these assays?
HT1080-NT tox: inactive; uPA generation: inactive; HT1080 IDH1KD tx: inactive; IL1B secr inh: inactive; TDP1 cell CPT: inconclusive; TDP1 cell noCPT: inconclusive

What do the screens show for `COc1ccc(CNC(=O)C2CCN(S(=O)(=O)c3c(C)noc3/C=C/c3ccccc3F)CC2)cc1`?
TDP1 cell CPT: inconclusive; TDP1 cell noCPT: inactive

What do the screens show for `CCc1cccc(C)c1NC(=O)CN1C(=O)C2(SCC(=O)N2c2cccc(F)c2)c2ccccc21` (stereo not drawn)?
TDP1 cell CPT: inactive; TDP1 cell noCPT: inactive

Results for COC(=O)C1=CN(c2ccc(N3CCOCC3)cc2)C(N)=C(C#N)C1c1cccc(F)c1 (stereo not drawn) ?
HT1080-NT tox: inactive; HT1080 IDH1KD tx: inactive; IL1B secr inh: inactive; TDP1 cell CPT: inconclusive; TDP1 cell noCPT: 8.2µM

Results for CCC1(CC)C(=O)C2=C3C1[C@H](C(=O)OC)C=C(C(=O)OC)C[C@H]3[C@H]1C(=O)N(CC(=O)OC)C(=O)[C@H]1[C@H]2C (stereo partly drawn) ?
HT1080-NT tox: inactive; uPA generation: inactive; HT1080 IDH1KD tx: inactive; IL1B secr inh: inactive; TDP1 cell CPT: inactive; TDP1 cell noCPT: inactive

How did NC(c1csc(Nc2nccc(C(F)(F)F)n2)n1)C1CCCCC1 (stereo not drawn) do in these assays?
HT1080-NT tox: 21µM; HT1080 IDH1KD tx: 21µM; IL1B secr inh: inconclusive; TDP1 cell CPT: inconclusive; TDP1 cell noCPT: 12µM

How did Cc1cc2cc(CN(CCN(C)C)C(=S)NCc3ccco3)c(=O)[nH]c2cc1C do in these assays?
HT1080-NT tox: inconclusive; uPA generation: inactive; HT1080 IDH1KD tx: inconclusive; IL1B secr inh: -79.8; TDP1 cell CPT: inconclusive; TDP1 cell noCPT: 13µM

Results for C/C(=N\NC(=O)c1ccccc1F)c1ccc2c(c1)Nc1ccccc1S2 ?
HT1080-NT tox: inactive; uPA generation: inactive; HT1080 IDH1KD tx: inconclusive; IL1B secr inh: inconclusive; TDP1 cell CPT: 5.8µM; TDP1 cell noCPT: 23µM

Results for Cn1cnc2c(=O)oc3ccc(S(=O)(=O)N4CCN(c5cccc(C(F)(F)F)c5)CC4)cc3c21 ?
TDP1 cell CPT: inactive; TDP1 cell noCPT: inactive

How did COCCOC(=O)C1=C(C)NC(C)=C(C(=O)OC(C)C)C1c1cccc([N+](=O)[O-])c1 (stereo not drawn) do in these assays?
HT1080-NT tox: inactive; uPA generation: inactive; HT1080 IDH1KD tx: inactive; IL1B secr inh: inactive; TDP1 cell CPT: inconclusive; TDP1 cell noCPT: 15µM!

Results for O=C(CSc1nc2c([nH]c3ccccc32)c(=O)n1-c1cccc(Cl)c1)N1CCOCC1 ?
HT1080-NT tox: inconclusive; uPA generation: inactive; HT1080 IDH1KD tx: inconclusive; IL1B secr inh: inactive; TDP1 cell CPT: 18µM!; TDP1 cell noCPT: 15µM!

Compound activity: PubChem BioAssay, National Center for Advancing Translational Sciences (NCATS)
